Screening results as filed in PubChem.
TDP1 cell noCPT – qHTS for Inhibitors of human tyrosyl-DNA phosphodiesterase 1 (TDP1): qHTS in cells in absence of CPT | Potency, µM (titrated, usually from 46.2 µM), for inactives: at the highest dose activity change, negative = growth inhibition, actives largely listed as inhibitors | 420,000 tested, 15% active | AID 686978, 2013 | DT40 Tdp1-/- hTDP1 cells, no CPT, ATP luminescence, 48 h; also: potency is read from the fitted curve at half-maximal effect; nearly all actives have a fitted effect of over 55% in size
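No-CPT arm: Tdp1-/-;hTDP1 DT40 cells (400/well) plus compounds, incubated ≥48 hr at 37 °C. Readout CellTiter-Glo luminescence.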
RORg inh – blocks mouse ROR gamma transcriptional activity; P51450; Drosophila S2 Gal4-RORgamma UAS-luciferase reporter, 20 h; Potency, µM (titrated, usually from 53.6 µM), for the others: at the top dose activity change, negative = inhibition, most hits filed as inhibitors; 310,000 tested, 5.4% active; AID 2551; also: potency is read from the fitted curve at half-maximal effect; nearly all actives have a fitted effect of over 60% in size
Target sequence (P51450 whole entry, looked up, the tested form may be a part): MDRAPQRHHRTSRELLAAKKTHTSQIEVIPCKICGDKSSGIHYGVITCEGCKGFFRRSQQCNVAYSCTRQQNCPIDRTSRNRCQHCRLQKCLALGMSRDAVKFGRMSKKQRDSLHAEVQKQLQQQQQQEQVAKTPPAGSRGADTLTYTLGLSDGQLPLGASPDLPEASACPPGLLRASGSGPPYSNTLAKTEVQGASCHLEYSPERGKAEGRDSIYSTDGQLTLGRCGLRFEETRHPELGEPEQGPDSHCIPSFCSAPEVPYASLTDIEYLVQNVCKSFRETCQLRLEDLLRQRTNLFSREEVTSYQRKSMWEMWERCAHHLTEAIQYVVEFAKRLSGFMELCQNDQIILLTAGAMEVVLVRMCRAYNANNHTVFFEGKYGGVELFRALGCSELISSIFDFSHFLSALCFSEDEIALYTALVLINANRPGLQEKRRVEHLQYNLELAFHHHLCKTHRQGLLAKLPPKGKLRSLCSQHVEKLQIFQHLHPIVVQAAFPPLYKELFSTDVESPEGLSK
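Schneider cells (Drosophila), stable Gal4 DBD–ROR gamma + UAS-luc; 1 hr cmpd preincubation; Cu2+ induction 700 uM final; 20 hr ambient; luminescence.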
TDP1 cell CPT – DT40-hTDP1 cell growth loss with CPT. Potency, µM (series often up to 46.2 µM), for the others: at the highest dose activity change, negative = growth inhibition, most hits filed as inhibitors. chicken DT40 Tdp1-/-;hTDP1 cells + 20 nM CPT, ATP luminescence, 48 h. 420,000 tested, 12% active; also: potency is read from the fitted curve at half-maximal effect; nearly all actives have a fitted effect of over 55% in size
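Chicken DT40 Tdp1-/- cells complemented with human TDP1, 400 cells/well, exposed to compounds plus 20 nM camptothecin for at least 48 h at 37 C; viability read as ATP content by CellTiter-Glo luminescence.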
Gal4-VP16 FLuc – inhibits Gal4-VP16 luciferase reporter, ROR gamma counter-screen; Potency, µM (doses to about 53.6 µM), for the others: top-dose activity, negative = inhibition, actives largely listed as inhibitors; 310,000 tested, 3.5% active; Drosophila S2 Gal4-VP16 UAS-luciferase, luminescence, 20 h;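 also: Gal4-VP16 expression switched on by copper sulfate through the metallothionein promoter; potency is read from the fitted curve at half-maximal effect; nearly all actives have a fitted effect of over 50% in size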
IL-1B inflam inh – inhibitors of inflammasome signaling (IL-1 beta secretion); 360,000 tested, 4.7% active; activity change, % at 57.5 µM; THP-1 LPS/ATP IL-1B secretion, AlphaLISA, 16 h; stronger effect = lower value; in the data active = activity change below about -50%; inconclusive = mostly about -30% to -49%
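Secreted IL-1B measured by AlphaLISA bead assay after 16 h compound exposure of THP-1 cells; compounds (final up to 57.5 uM) added 1 h before LPS (250 ng/mL) and ATP (1.25 mM) stimulation; lower signal means less secretion.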
LDHA inh – inhibitors of human lactate dehydrogenase A | 480,000 tested, 0.15% active | AID 1347041 | activity change, % (values are at about 110 or 230 µM) | purified LDHA, NADH/diaphorase-resazurin fluorescence; stronger effect = lower value | P00338; in the data active = activity change below about -30%; inconclusive = mostly about -25% to -30%;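 also: plate controls were DMSO wells for no effect and wells without enzyme for full effect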
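Remaining NADH was detected by diaphorase (0.133 mg/mL) converting 37 µM resazurin to fluorescent resorufin, read at 0 and 20 minutes. The preceding 5-minute room-temperature reaction used 2 nM LDHA, 0.2 mM sodium pyruvate and 0.06 mM NADH at pH 7.4.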
Numbers without * were called inactive; ? = inconclusive; . = not tested or not shown; [ ] = remark or other dose. Rows were chosen to be rich in hits. Some 18% of all compounds tested hit in one or more screens of this group. Unless noted, calls follow the shape of the dose curve; as a rule, active = well fitted curve in the direction sought with a large enough effect; inconclusive = small, poorly fitted or top-dose-only effect, or another doubt; inactive = no such curve, though single readings can be large; an effect the other way counts as inactive or inconclusive. Unless noted, % is scaled to controls: 0 for no effect and ±100 for the full control effect.

SMILES | TDP1 cell noCPT | RORg inh | TDP1 cell CPT | Gal4-VP16 FLuc | IL-1B inflam inh | LDHA inh
COc1ccccc1N1CCN(C(=O)C2CCN(S(=O)(=O)c3ccc4c(c3)CC(C)N4C(C)=O)CC2)CC1 (stereo unspecified) | 11.6µM* | 33.8% | ? | -0.3% | 21.8 | -1.5
CCCNC(=O)c1cccc(Cn2nc(C)c(Br)c2C)c1 | 20.6µM* | 21.3% | 16.4µM* | -1.1% | -10.2 | -2.5
O=C(CSc1n[nH]c(-c2ccc(F)cc2)n1)NCCc1ccccc1 | ? | . | -27.5% | . | . | 0.0
Cc1ccc(C(=O)N/C(=C\c2ccc(-c3ccc(Cl)cc3Cl)o2)C(=O)NC(C)(C)C)cc1 | . | . | . | . | . | -0.6
Oc1c(C=C2N=c3ccccc3=N2)sc(=S)n1-c1ccc2ccccc2c1 | -22.5% | 10.4% | 20.6µM* | ? | 47.5 | -2.2
Cc1oc(-c2ccccc2)nc1CC(=O)Nc1ncccc1O | . | . | . | . | . | -0.1
COc1ccc2oc(=O)c(-c3ccc(OCC(=O)N4CCN(C=O)CC4)cc3)cc2c1 | . | . | . | . | . | 1.0
COc1ccc2c(Sc3ccccc3)c(C(=O)NCCN(C)C)[nH]c2c1 | ? | . | ? | . | . | 1.2
CCCn1ccc2c(OCC(=O)Nc3ccccc3C(F)(F)F)cccc2c1=O | . | . | . | . | . | -0.5
COc1c(Cl)cc(C(N)=O)cc1Cl | . | . | . | . | . | 2.2
Cc1nc(=S)n(-c2ccccc2)[nH]1 | 4.8% | ? | -1.2% | ? | 19.2 | -1.2
Cc1nn2c(=O)cc(COc3ccc(/C=C(\C#N)C(=O)Nc4ccccc4)cc3Cl)nc2s1 | 20.6µM* | . | -10.1% | . | . | 0.8
COc1ccc(CNC(=O)C2Cc3c(-c4ccccc4Oc4ccccc4)ccnc3O2)cc1OC (stereo unspecified) | 20.6µM* | . | 18.4µM* | . | -28.7 | -1.3
COc1cccc(-n2c(-c3ccco3)nc3c(cnn3-c3ccc(C)cc3)c2=O)c1 | 14.6µM* | . | 14.6µM* | . | . | 4.4
CCN(CC(=O)NCc1cccs1)C(=O)c1ccc(-c2cccc(C(F)(F)F)c2)o1 | ? | . | ? | . | -79.5* | 7.8
NC(=S)N=Nc1c(O)[nH]c2c(Cl)cc(Cl)cc12 | 4.61µM* | . | 16.4µM* | . | ? | -5.4
CC1=C(C(=O)Nc2ccccc2C)C(c2ccco2)C(C#N)=C(SCC(=O)c2ccc(F)cc2)N1 (stereo unspecified) | . | . | . | . | . | 1.2
O=C(c1ccoc1)N1CCC2(CC1)Oc1ccc(F)cc1C(=O)C21CC(c2ccc(Cl)cc2)=NO1 (stereo unspecified) | ? | 9.5% | ? | 7.4% | -56.4* | 0.3
COc1ccc(NC(=O)c2c(NC(=O)c3cccc(C)c3)sc3c2CCCC3)cc1 | -14.0% | . | -1.2% | . | . | -4.3
COc1ccc(OC)c(Nc2ncnc3sccc23)c1 | ? | -1.9% | -9.4% | -14.8% | 13.1 | -10.5
Cc1cc2c(cc1C)-c1c(ssc1=Nc1ccc(S(N)(=O)=O)cc1)C(C)(C)N2 | 16.4µM* | -30.6% | ? | -24.1% | 15.4 | -3.7
CCOc1ccc(-c2cn3c(n2)sc2cc(C(=O)NCCc4ccc(OC)c(OC)c4)ccc23)cc1 | 10.3µM* | . | 11.6µM* | . | . | -1.1
CC(NC(=S)NCc1ccc(F)cc1)C12CC3CC(CC(C3)C1)C2 (stereo unspecified) | 14.6µM* | 1.78µM* | ? | 5.01µM* | -84.0* | -5.2
Cc1ccc(Nc2ncc(C(=O)Nc3ccc(F)cc3F)c3ccccc23)cc1Cl | ? | . | 16.4µM* | . | . | 1.0
